Source: PubChem BioAssay (NCI)
About 83,000 compounds went through this panel and 20% of them were active in at least one assay; those are over-represented in the sample as a whole.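 For each line, cells grew in 96-well plates with the test compound present at a single concentration for 48 hours.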 Active and inactive are the calls of the source. The calls were made as follows: active = growth percent below 10; inactive = the rest.

Each compound was assayed on NCI-H322M lung (assay: NCI-60 one-dose screen, 48 h (100 = growth as untreated, 0 = no growth, -100 = all killed)). Details: 10 µM.

| Compound | growth |
| --- | --- |
| COc1cc2c3c(n(CCCNCCO)c(=O)c2cc1OC)-c1nc2c(cc1C3=O)OCO2 | 16.8% (inactive) |
| COc1ccc2[nH]cc(/C=N/Nc3ccc(Br)cn3)c2c1 | 43.8% (inactive) |
| O=C(Cn1cc(CSc2nnc3oc4ccccc4n23)nn1)Nc1cccc(Cl)c1 | 84.1% (inactive) |
| O=C(NO)c1ccc(Cn2ccc3c(Nc4ccccc4)ncnc32)cc1 | 42.7% (inactive) |
| COc1ccc(-c2nc(-c3ccccc3)c(-c3ccccc3)n2-c2ccc(S(=O)(=O)Nc3ncccn3)cc2)cc1OC | 77.4% (inactive) |
| O=C(CSc1ccc(-c2ccc(Cl)cc2)nn1)Nc1ccc(Cl)c(C(F)(F)F)c1 | 89.1% (inactive) |
| CC1(C)[C@@H](NCO)CC[C@]2(C)[C@H]3C(=O)C=C4[C@@H]5C[C@](C)(CO)CC[C@]5(C)CC[C@@]4(C)[C@]3(C)CC[C@@H]12 | 63.1% (inactive) |
| Cn1cc(-c2cc(N)n3nc(-c4c[nH]c5ccc(Br)cc45)cc3n2)c2cccnc21 | -42% (active) |
| Nc1nnc(-c2c[nH]c3ncccc23)c(-c2c[nH]c3ccc(Br)cc23)n1 | 60.5% (inactive) |
| N#Cc1ccc(-c2nn(-c3ccc(C(=O)O)cc3)cc2CNc2ccc(Cl)cc2)cc1 | 88.8% (inactive) |
| O=C(c1ccc(O)cc1)C1[C@H](c2ccccc2Br)[C@@H](c2ccccc2)NC12C(=O)Nc1ccc(Cl)cc12 (some centres undefined) | 27% (inactive) |
| COc1nccnc1NS(=O)(=O)c1ccc(NC2=C(Cl)C(=O)c3nc(C)ccc3C2=O)cc1 | 101% (inactive) |
| CCOC(=O)C1=C(N)N(c2ccc(Cl)cc2)C2=C(C(=O)CC(C)(C)C2)C1c1ccc(N2CCOCC2)cc1 (centres undefined) | 95.4% (inactive) |
| CN(C(=O)c1ccc(C(C)(C)C)cc1)c1sc2c(c1C#N)CCC(=O)C2 | 88.4% (inactive) |
| Cc1cc(C)nc(SCC(=O)Nc2ccc(S(N)(=O)=O)cc2)n1 | 102% (inactive) |
| COc1ccc2[nH]c(O)c(N=NC(=O)c3cc(-c4ccc(C)cc4)nc4ccccc34)c2c1 | 102% (inactive) |
| O=C1Nc2ccc(Cl)cc2/C1=C/c1cccc(OCc2ccccn2)c1 | 40.1% (inactive) |
| Nc1nc(-c2ccccc2)cs1 | 99.4% (inactive) |
| COc1ccc2c3nc4cc(C)c(C)cc4nc3n(CCN(C)C)c2c1 | 0.682% (active) |

| Compound | growth |
| --- | --- |
| O=C(c1ccc(Cl)cc1)C1[C@H](c2ccc(Br)cc2)[C@@H](c2ccccc2)NC12C(=O)Nc1ccc(Cl)cc12 (some centres undefined) | -28.6% (active) |
| CC(=O)Nc1ccc(-c2cn(-c3cccc(C(=O)Nc4ccc(Cl)c(C(F)(F)F)c4)c3)nn2)cn1 | -18.7% (active) |
| COc1ccc2nc(Cl)c(-c3cc(-c4ccccc4)nc(N)n3)cc2c1 | 60.7% (inactive) |
| CN1CCN(c2ccc(Nc3nc(NCCCNC(=O)C4CCCCC4)c4sccc4n3)cc2)CC1 | 70% (inactive) |
| COc1ccc(NC(=O)CSc2nnc(-c3ccc4nc(-c5ccc(Cl)cc5)[nH]c4c3)o2)cc1 | 45.8% (inactive) |
| CCCCCc1ccc(S(=O)(=O)Nc2cc(-c3csc(N(C)C(C)=O)n3)ccc2N2CCN(C)CC2)cc1 | 63.6% (inactive) |
| COc1ccc(NC(=O)Nc2ccc(OCC(=O)N=Nc3c(O)[nH]c4ccc([N+](=O)[O-])cc34)cc2)cc1 | 91.2% (inactive) |
| O=S(=O)(Nc1ncccn1)c1ccc(-n2c(-c3ccccc3)nc(-c3ccccc3)c2-c2ccccc2)cc1 | 96.4% (inactive) |
| O=c1oc2ccc(-c3ccc(F)cc3F)cc2c(=O)n1-c1ccc(Cl)c(C(F)(F)F)c1 | -2.17% (active) |
| CN1CCN(Cc2ccc(C(=O)Nc3cccc(Nc4ccc5c(O)cccc5n4)c3)cc2C(F)(F)F)CC1 | -18.6% (active) |
| O=C(c1ccc(-n2c(=O)[nH]c3ccccc3c2=O)cc1)N1CCOCC1 | 98.7% (inactive) |
| Cc1ccc(C(=O)Nc2ccc(-n3c(C)nc4c(cnn4-c4ccccc4)c3=O)cc2)cc1 | 87.3% (inactive) |
| O=C(Nc1ccccc1)Nc1nc2ccccc2s1 | 84.4% (inactive) |
| COc1cc2c(c(OC)c1OC)C(=O)CC(c1cccc(NC(=O)c3cccc(N)c3)c1)O2 (centres undefined) | 91% (inactive) |
| CCN1CCN(Cc2ccc(C(=O)Nc3cccc(-c4cn(-c5ccc6oc(=O)ccc6c5)nn4)c3)cc2C(F)(F)F)CC1 | -100% (active) |
| CCOC(=O)C1NN(c2ccc(S(N)(=O)=O)cc2)c2nc3nc(-c4cccs4)cc(-c4cccs4)c3c(=O)n21 (centres undefined) | 99.7% (inactive) |
| O=c1c2ccccc2nc(COc2ccccc2)n1/N=C/c1ccc(N2CCCC2)cc1 | 91.2% (inactive) |
| COc1ccc(-c2ccc(/C=N/NC(=O)c3[nH]c4ccc(Br)cc4c3-c3ccccc3)s2)cc1 | 92.3% (inactive) |

What follows are compounds tested on HOP-62 NSCLC in the same assay as above. Details: 10 µM.

| Compound | growth |
| --- | --- |
| COc1cc2c3c(n(CCCNCCO)c(=O)c2cc1OC)-c1nc2c(cc1C3=O)OCO2 | 0.0851% (active) |
| COc1ccc2[nH]cc(/C=N/Nc3ccc(Br)cn3)c2c1 | 45.8% (inactive) |
| O=C(Cn1cc(CSc2nnc3oc4ccccc4n23)nn1)Nc1cccc(Cl)c1 | 72.9% (inactive) |
| O=C(NO)c1ccc(Cn2ccc3c(Nc4ccccc4)ncnc32)cc1 | 14.4% (inactive) |
| COc1ccc(-c2nc(-c3ccccc3)c(-c3ccccc3)n2-c2ccc(S(=O)(=O)Nc3ncccn3)cc2)cc1OC | 76.9% (inactive) |
| O=C(CSc1ccc(-c2ccc(Cl)cc2)nn1)Nc1ccc(Cl)c(C(F)(F)F)c1 | 57.4% (inactive) |
| CC1(C)[C@@H](NCO)CC[C@]2(C)[C@H]3C(=O)C=C4[C@@H]5C[C@](C)(CO)CC[C@]5(C)CC[C@@]4(C)[C@]3(C)CC[C@@H]12 | 85.2% (inactive) |
| Cn1cc(-c2cc(N)n3nc(-c4c[nH]c5ccc(Br)cc45)cc3n2)c2cccnc21 | -89.6% (active) |
| Nc1nnc(-c2c[nH]c3ncccc23)c(-c2c[nH]c3ccc(Br)cc23)n1 | 49.4% (inactive) |
| N#Cc1ccc(-c2nn(-c3ccc(C(=O)O)cc3)cc2CNc2ccc(Cl)cc2)cc1 | 81.3% (inactive) |
| O=C(c1ccc(O)cc1)C1[C@H](c2ccccc2Br)[C@@H](c2ccccc2)NC12C(=O)Nc1ccc(Cl)cc12 (some centres undefined) | 6.01% (active) |
| COc1nccnc1NS(=O)(=O)c1ccc(NC2=C(Cl)C(=O)c3nc(C)ccc3C2=O)cc1 | 101% (inactive) |
| CCOC(=O)C1=C(N)N(c2ccc(Cl)cc2)C2=C(C(=O)CC(C)(C)C2)C1c1ccc(N2CCOCC2)cc1 (centres undefined) | 118% (inactive) |
| CN(C(=O)c1ccc(C(C)(C)C)cc1)c1sc2c(c1C#N)CCC(=O)C2 | 34.6% (inactive) |
| Cc1cc(C)nc(SCC(=O)Nc2ccc(S(N)(=O)=O)cc2)n1 | 108% (inactive) |
| COc1ccc2[nH]c(O)c(N=NC(=O)c3cc(-c4ccc(C)cc4)nc4ccccc34)c2c1 | 102% (inactive) |
| O=C1Nc2ccc(Cl)cc2/C1=C/c1cccc(OCc2ccccn2)c1 | 52.1% (inactive) |
| Nc1nc(-c2ccccc2)cs1 | 52% (inactive) |
| COc1ccc2c3nc4cc(C)c(C)cc4nc3n(CCN(C)C)c2c1 | 8.8% (active) |

| Compound | growth |
| --- | --- |
| O=C(c1ccc(Cl)cc1)C1[C@H](c2ccc(Br)cc2)[C@@H](c2ccccc2)NC12C(=O)Nc1ccc(Cl)cc12 (some centres undefined) | -73.4% (active) |
| CC(=O)Nc1ccc(-c2cn(-c3cccc(C(=O)Nc4ccc(Cl)c(C(F)(F)F)c4)c3)nn2)cn1 | -60.2% (active) |
| COc1ccc2nc(Cl)c(-c3cc(-c4ccccc4)nc(N)n3)cc2c1 | 40.8% (inactive) |
| CN1CCN(c2ccc(Nc3nc(NCCCNC(=O)C4CCCCC4)c4sccc4n3)cc2)CC1 | 72.4% (inactive) |
| COc1ccc(NC(=O)CSc2nnc(-c3ccc4nc(-c5ccc(Cl)cc5)[nH]c4c3)o2)cc1 | 74.6% (inactive) |
| CCCCCc1ccc(S(=O)(=O)Nc2cc(-c3csc(N(C)C(C)=O)n3)ccc2N2CCN(C)CC2)cc1 | 54.2% (inactive) |
| COc1ccc(NC(=O)Nc2ccc(OCC(=O)N=Nc3c(O)[nH]c4ccc([N+](=O)[O-])cc34)cc2)cc1 | 40.7% (inactive) |
| O=S(=O)(Nc1ncccn1)c1ccc(-n2c(-c3ccccc3)nc(-c3ccccc3)c2-c2ccccc2)cc1 | 100% (inactive) |
| O=c1oc2ccc(-c3ccc(F)cc3F)cc2c(=O)n1-c1ccc(Cl)c(C(F)(F)F)c1 | -18.8% (active) |
| CN1CCN(Cc2ccc(C(=O)Nc3cccc(Nc4ccc5c(O)cccc5n4)c3)cc2C(F)(F)F)CC1 | -47.2% (active) |
| O=C(c1ccc(-n2c(=O)[nH]c3ccccc3c2=O)cc1)N1CCOCC1 | 134% (inactive) |
| Cc1ccc(C(=O)Nc2ccc(-n3c(C)nc4c(cnn4-c4ccccc4)c3=O)cc2)cc1 | 78.8% (inactive) |
| O=C(Nc1ccccc1)Nc1nc2ccccc2s1 | 77.2% (inactive) |
| COc1cc2c(c(OC)c1OC)C(=O)CC(c1cccc(NC(=O)c3cccc(N)c3)c1)O2 (centres undefined) | 100% (inactive) |
| CCN1CCN(Cc2ccc(C(=O)Nc3cccc(-c4cn(-c5ccc6oc(=O)ccc6c5)nn4)c3)cc2C(F)(F)F)CC1 | -99.5% (active) |
| CCOC(=O)C1NN(c2ccc(S(N)(=O)=O)cc2)c2nc3nc(-c4cccs4)cc(-c4cccs4)c3c(=O)n21 (centres undefined) | 109% (inactive) |
| O=c1c2ccccc2nc(COc2ccccc2)n1/N=C/c1ccc(N2CCCC2)cc1 | 108% (inactive) |
| COc1ccc(-c2ccc(/C=N/NC(=O)c3[nH]c4ccc(Br)cc4c3-c3ccccc3)s2)cc1 | 96.1% (inactive) |
